In PubChem BioAssay (NCI):
This is part of a sample that, as a whole, favours compounds with a hit. Of some 83,000 tested, about 20% had one in any assay.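 Testing used 96-well plates and a 48-hour single-concentration exposure. Example: -40 means 40% of the starting cells died.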 The source made the active and inactive calls. How the source made its calls: active means growth percent below 10; inactive means the rest.

Tests used:
Test in all cases: NCI-60 one-dose screen, 48 h (100 = growth as untreated, 0 = no growth, -100 = all killed)
Settings in all cases: 10 µM unless noted
SK-MEL-2 melanoma = tested on: SK-MEL-2 melanoma
EKVX NSCLC = tested on: EKVX NSCLC
SN12C renal = tested on: SN12C renal
UO-31 renal = tested on: UO-31 renal
TK-10 renal = tested on: TK-10 renal
ACHN renal = tested on: ACHN renal
CAKI-1 renal = tested on: CAKI-1 renal
CCRF-CEM leukemia = tested on: CCRF-CEM leukemia
MOLT-4 leukemia = tested on: MOLT-4 leukemia
SR leukemia = tested on: SR leukemia
RPMI-8226 leukemia = tested on: RPMI-8226 leukemia
OVCAR-8 ovarian = tested on: OVCAR-8 ovarian
OVCAR-5 ovarian = tested on: OVCAR-5 ovarian
OVCAR-4 ovarian = tested on: OVCAR-4 ovarian
SK-OV-3 ovarian = tested on: SK-OV-3 ovarian
OVCAR-3 ovarian = tested on: OVCAR-3 ovarian
HS 578T breast = tested on: HS 578T breast
NCI/ADR-RES ovarian = tested on: NCI/ADR-RES ovarian
A498 renal = tested on: A498 renal
IGROV1 ovarian = tested on: IGROV1 ovarian

Measured: growth

CN(CCCNC(=O)CCOCCOCCOCCNC(=O)Cc1ccc2ccc3cccc4ccc1c2c34)CCCNc1cc(-c2ccc3ccccc3c2)nc2ccccc12
active: SK-MEL-2 melanoma -70.4% | EKVX NSCLC -65.8% | SN12C renal -75.3% | UO-31 renal -73.4% | TK-10 renal -84.2% | ACHN renal -78.8% | CAKI-1 renal -82.4% | CCRF-CEM leukemia -78.6% | MOLT-4 leukemia -83.7% | SR leukemia -74.8% | RPMI-8226 leukemia -48.9% | OVCAR-8 ovarian -37.4% | OVCAR-5 ovarian -86.4% | OVCAR-4 ovarian -90.6% | SK-OV-3 ovarian -96.8% | OVCAR-3 ovarian -92% | HS 578T breast -58.9% | NCI/ADR-RES ovarian 8.51%

O=C(Nc1cnc(Nc2ccc(N3CCOCC3)nc2)nc1Oc1ccc(C(F)(F)F)cc1)c1ccncc1
inactive: SK-MEL-2 melanoma 94.8% | EKVX NSCLC 100% | SN12C renal 85% | UO-31 renal 98.4% | TK-10 renal 107% | ACHN renal 98.9% | CAKI-1 renal 90.4% | CCRF-CEM leukemia 90.8% | MOLT-4 leukemia 101% | SR leukemia 19.3% | RPMI-8226 leukemia 100% | OVCAR-8 ovarian 86.6% | OVCAR-5 ovarian 92.9% | OVCAR-4 ovarian 80.3% | SK-OV-3 ovarian 101% | OVCAR-3 ovarian 85% | HS 578T breast 81.6% | NCI/ADR-RES ovarian 86%

Cc1ccc(C)c(/C=C2\CN(C(=O)OC(C)(C)C)C/C(=C\c3cc(C)ccc3C)C2=O)c1
active: CCRF-CEM leukemia 4.98% | MOLT-4 leukemia 7.4% | SR leukemia 0.122% | RPMI-8226 leukemia -24.4%
inactive: SK-MEL-2 melanoma 82% | EKVX NSCLC 82.8% | SN12C renal 31.4% | UO-31 renal 61.1% | TK-10 renal 89.1% | ACHN renal 15.5% | CAKI-1 renal 45.2% | A498 renal 73% | OVCAR-8 ovarian 12.7% | SK-OV-3 ovarian 87.7% | IGROV1 ovarian 78.1% | OVCAR-3 ovarian 13.1% | HS 578T breast 43.9% | NCI/ADR-RES ovarian 26.5%

CNC1=CC(=O)c2c(C(=O)OC)c(C)[n+]([O-])c(C)c2C1=O
inactive: SK-MEL-2 melanoma 70.7% | EKVX NSCLC 84% | SN12C renal 40% | UO-31 renal 90.7% | TK-10 renal 133% | ACHN renal 74.4% | CAKI-1 renal 74.4% | CCRF-CEM leukemia 81.6% | MOLT-4 leukemia 95.6% | SR leukemia 95.5% | RPMI-8226 leukemia 76.1% | OVCAR-8 ovarian 35% | OVCAR-5 ovarian 96.1% | OVCAR-4 ovarian 26% | SK-OV-3 ovarian 120% | HS 578T breast 94.1%
active: OVCAR-3 ovarian 7.04%

CCOC(=O)C(=CNc1cnc(Nc2ccc(N3CCOCC3)cc2)nc1Oc1ccc(OC)cc1)C(=O)OCC
active: TK-10 renal -26% | OVCAR-4 ovarian -43.1% | OVCAR-3 ovarian -9.17%
inactive: SK-MEL-2 melanoma 91.8% | EKVX NSCLC 87.1% | SN12C renal 26.6% | UO-31 renal 11.3% | ACHN renal 19% | CAKI-1 renal 25.1% | CCRF-CEM leukemia 37.7% | MOLT-4 leukemia 60.5% | SR leukemia 31.6% | RPMI-8226 leukemia 42.2% | OVCAR-8 ovarian 43.1% | OVCAR-5 ovarian 71.5% | IGROV1 ovarian 26.8% | HS 578T breast 35% | NCI/ADR-RES ovarian 54.4%

C=C1C(=O)O[C@H]2[C@H]1CC/C(COC(=O)/C=C/C(=O)OC/C1=C/CC[C@@]3(C)O[C@H]3[C@H]3OC(=O)C(=C)[C@@H]3CC1)=C\CC[C@@]1(C)O[C@@H]21
active: SN12C renal 4.73% | UO-31 renal -41.7% | TK-10 renal 0.985% | ACHN renal -13.5% | CCRF-CEM leukemia -12.9% | MOLT-4 leukemia 7.58% | SR leukemia 7.6% | RPMI-8226 leukemia -15.2% | OVCAR-3 ovarian -0.457%
inactive: SK-MEL-2 melanoma 93.4% | EKVX NSCLC 88.2% | CAKI-1 renal 63.3% | OVCAR-8 ovarian 62.7% | OVCAR-5 ovarian 88.8% | OVCAR-4 ovarian 86.2% | SK-OV-3 ovarian 110% | IGROV1 ovarian 87.6% | HS 578T breast 90.2% | NCI/ADR-RES ovarian 96.5%

COc1ccc(/C=C/C(=O)c2cc(OC)c(OC)c(OC)c2)cc1OCC(=O)Nc1nc2ccc(OC(F)(F)F)cc2s1
active: UO-31 renal 3.8% | TK-10 renal -6.47% | ACHN renal -1.17% | CAKI-1 renal 9.57% | MOLT-4 leukemia 0.429% | RPMI-8226 leukemia 6.47% | OVCAR-8 ovarian 3.67% | OVCAR-4 ovarian -7.18% | SK-OV-3 ovarian -11.8% | OVCAR-3 ovarian -77.3% | HS 578T breast -20.8% | NCI/ADR-RES ovarian -13.5%
inactive: SK-MEL-2 melanoma 45.7% | EKVX NSCLC 62.1% | SN12C renal 19.1% | A498 renal 68.1% | CCRF-CEM leukemia 20.4% | SR leukemia 11.6%

Cc1nc2cc(O)c(O)cc2cc1Oc1ccc(NC(=O)Nc2ccc(Cl)c(Cl)c2)cc1
active: SR leukemia 8.95%
inactive: SK-MEL-2 melanoma 77.7% | EKVX NSCLC 98.5% | SN12C renal 85.6% | UO-31 renal 58.6% | TK-10 renal 85.3% | ACHN renal 39% | CAKI-1 renal 27.3% | A498 renal 118% | CCRF-CEM leukemia 19.9% | MOLT-4 leukemia 12.6% | RPMI-8226 leukemia 75.7% | OVCAR-8 ovarian 47.7% | SK-OV-3 ovarian 44.9% | IGROV1 ovarian 67.1% | OVCAR-3 ovarian 67.9% | HS 578T breast 105% | NCI/ADR-RES ovarian 59%

O=C(Nc1ncc(Cc2cc(C(F)(F)F)ccc2Cl)s1)c1cccs1
inactive: SK-MEL-2 melanoma 45% | EKVX NSCLC 57.3% | SN12C renal 70.9% | UO-31 renal 58.9% | TK-10 renal 71.7% | ACHN renal 67.2% | CAKI-1 renal 41.7% | A498 renal 62.2% | CCRF-CEM leukemia 45.4% | MOLT-4 leukemia 29.4% | SR leukemia 16.1% | RPMI-8226 leukemia 55.7% | OVCAR-8 ovarian 68.6% | SK-OV-3 ovarian 69.2% | IGROV1 ovarian 52.7% | OVCAR-3 ovarian 50.5% | HS 578T breast 71% | NCI/ADR-RES ovarian 29.7%

N#C/C(=C\c1ccc(-c2cccc(C(F)(F)F)c2)o1)c1ccccc1
inactive: SK-MEL-2 melanoma 98.9% | EKVX NSCLC 67% | SN12C renal 90.2% | UO-31 renal 68.7% | TK-10 renal 150% | ACHN renal 85.2% | CAKI-1 renal 69% | CCRF-CEM leukemia 97% | MOLT-4 leukemia 89.7% | SR leukemia 86.3% | RPMI-8226 leukemia 90.9% | OVCAR-8 ovarian 101% | OVCAR-5 ovarian 96.9% | OVCAR-4 ovarian 79% | SK-OV-3 ovarian 84.7% | IGROV1 ovarian 59.9% | OVCAR-3 ovarian 95.6% | HS 578T breast 86.7% | NCI/ADR-RES ovarian 101%

Cc1ccc(C(=O)c2ccc(CC(=O)NN3C(=O)c4ccccc4C3=O)n2C)cc1
inactive: SK-MEL-2 melanoma 102% | EKVX NSCLC 100% | SN12C renal 92.8% | UO-31 renal 75.7% | TK-10 renal 111% | ACHN renal 96.3% | CAKI-1 renal 87.4% | CCRF-CEM leukemia 110% | MOLT-4 leukemia 100% | SR leukemia 110% | RPMI-8226 leukemia 100% | OVCAR-8 ovarian 98.9% | OVCAR-5 ovarian 93.7% | OVCAR-4 ovarian 101% | IGROV1 ovarian 98.6% | OVCAR-3 ovarian 107% | HS 578T breast 104% | NCI/ADR-RES ovarian 99.1%

NC(=O)c1c(NC(=O)c2cccs2)sc2c1CCC(=O)C2
inactive: SK-MEL-2 melanoma 81.6% | EKVX NSCLC 69.6% | SN12C renal 44.9% | UO-31 renal 28.8% | TK-10 renal 59.8% | ACHN renal 22% | MOLT-4 leukemia 13.6% | OVCAR-8 ovarian 21.2% | OVCAR-5 ovarian 22.2% | SK-OV-3 ovarian 87.1% | IGROV1 ovarian 29.7% | OVCAR-3 ovarian 13% | HS 578T breast 35.1% | NCI/ADR-RES ovarian 59.4%
active: CAKI-1 renal -1.29% | CCRF-CEM leukemia 8.75% | SR leukemia 5.54% | RPMI-8226 leukemia -13.6% | OVCAR-4 ovarian -6.38%

COc1cc(/C=C/C(=O)/C=C(O)/C=C/c2ccc(OC(=O)C34CC5CC(CC(C5)C3)C4)c(OC)c2)ccc1OC(=O)C12CC3CC(CC(C3)C1)C2
inactive: SK-MEL-2 melanoma 101% | EKVX NSCLC 101% | SN12C renal 95.5% | UO-31 renal 69.3% | TK-10 renal 97% | ACHN renal 99% | CAKI-1 renal 91.3% | A498 renal 102% | CCRF-CEM leukemia 103% | MOLT-4 leukemia 116% | SR leukemia 120% | RPMI-8226 leukemia 105% | OVCAR-8 ovarian 104% | SK-OV-3 ovarian 114% | IGROV1 ovarian 92.5% | OVCAR-3 ovarian 109% | HS 578T breast 94.2% | NCI/ADR-RES ovarian 104%

O=C(CN1CCN(c2cc3c(cc2F)c(=O)c(C(=O)O)cn3C2CC2)CC1)N/N=C/c1ccco1
inactive: SK-MEL-2 melanoma 105% | EKVX NSCLC 97.8% | SN12C renal 108% | UO-31 renal 88.3% | TK-10 renal 101% | ACHN renal 98.1% | CAKI-1 renal 99.7% | CCRF-CEM leukemia 107% | MOLT-4 leukemia 93.9% | SR leukemia 92.9% | RPMI-8226 leukemia 101% | OVCAR-8 ovarian 98.2% | OVCAR-5 ovarian 85.1% | OVCAR-4 ovarian 105% | SK-OV-3 ovarian 88.8% | IGROV1 ovarian 101% | HS 578T breast 95.5% | NCI/ADR-RES ovarian 103%

C#CCn1cnc2cnc(Nc3cccc(NC(=O)C=C)c3)nc21
active: CCRF-CEM leukemia 1.84% [6.25 µM] | MOLT-4 leukemia 8.28% [6.25 µM] | SR leukemia 4.73% [6.25 µM] | RPMI-8226 leukemia -14% [6.25 µM]
inactive: SK-MEL-2 melanoma 61.1% [6.25 µM] | EKVX NSCLC 89.2% [6.25 µM] | SN12C renal 90.5% [6.25 µM] | UO-31 renal 37.5% [6.25 µM] | TK-10 renal 79.9% [6.25 µM] | ACHN renal 75.3% [6.25 µM] | CAKI-1 renal 83.4% [6.25 µM] | OVCAR-8 ovarian 84.1% [6.25 µM] | OVCAR-5 ovarian 101% [6.25 µM] | OVCAR-4 ovarian 90.8% [6.25 µM] | SK-OV-3 ovarian 52.4% [6.25 µM] | IGROV1 ovarian 75.2% [6.25 µM] | OVCAR-3 ovarian 104% [6.25 µM] | HS 578T breast 74.5% [6.25 µM] | NCI/ADR-RES ovarian 98.6% [6.25 µM]

S=c1nc2oc(-c3ccccc3)c(-c3ccccc3)c2c(/N=C\c2ccco2)[nH]1
inactive: SK-MEL-2 melanoma 92.1% | EKVX NSCLC 95.7% | SN12C renal 99.1% | UO-31 renal 81.2% | TK-10 renal 99.6% | ACHN renal 93.8% | CAKI-1 renal 92.3% | CCRF-CEM leukemia 108% | MOLT-4 leukemia 84% | SR leukemia 86.3% | RPMI-8226 leukemia 97.6% | OVCAR-8 ovarian 97.4% | OVCAR-5 ovarian 87.7% | OVCAR-4 ovarian 93.6% | SK-OV-3 ovarian 109% | IGROV1 ovarian 101% | OVCAR-3 ovarian 98.4% | HS 578T breast 81.9% | NCI/ADR-RES ovarian 100%
